Source: PubChem
A selection: hits, their analogues and other compounds. The true share with any hit is near 14%.
HCMV antiviral: inhibitors of human cytomegalovirus | HFF cells, HCMV-luciferase reporter, 72 h; stronger effect = lower value | activity change, negative = inhibition, % at 57.5 µM | 4.5% of 410,000 active | AID 1259415; in the data active = activity change below about -60%; inconclusive = no clear call, values can overlap the other calls; inactive = above about -39%
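After 16 h attachment at 37C, HFF cells received test compound and HCMV-luciferase (1 PFU/cell); reporter luminescence read 72 h later, data normalized against buffer-only and known inhibitor Salinomycin.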
LASV entry inh: inhibitors of Lassa virus binding or cell entry | Potency, µM (titrated, usually from 37.9 µM), for the others: at the top dose activity change, negative = inhibition, actives largely listed as inhibitors | Lassa virus pseudotype entry inhibition, cell reporter | AID 540256 | 1.2% of 300,000 active; calls by dose curve; tested in HEK293 cells; note: potency is the fitted concentration of half-maximal effect; nearly all actives have a fitted effect of over 50% in size
Pf growth 96h: inhibits malaria parasite growth, 96 h; P. falciparum luciferase reporter growth, 96 h; Potency, µM (highest dose often 28.7 µM), for inactives: at the highest dose activity change, negative = inhibition, most hits filed as inhibitors; 6.9% of 320,000 active; AID 504834; note: potency is the fitted concentration of half-maximal effect
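Erythrocytes infected with luciferase-expressing P. falciparum were dispensed at 2% hematocrit and 0.05% parasitemia (final), then incubated with compounds 96 hours at 37 C in 5% CO2. Luminescence after detection reagent addition reported growth.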
MARV entry inh: inhibitors of Marburg virus binding or cell entry; Marburg virus pseudotyped entry inhibition, cell reporter; Potency, µM (highest dose often 37.8 µM), for the others: at the top dose activity change, negative = inhibition, usual class: inhibitors; 1.8% of 300,000 active; AID 540276; calls by dose curve; tested in HEK293 cells; note: potency is the fitted concentration of half-maximal effect
HCV inhibitor: inhibitors of hepatitis C virus infection; Huh7.5.1 HCVcc-Cre infection, luciferase reporter, 44 h; Potency, µM (series often up to 41.8 µM), for inactives: top-dose activity change, negative = inhibition, most hits filed as inhibitors; 3.4% of 340,000 active; AID 651820; note: potency is the fitted concentration of half-maximal effect
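Infectious HCVcc-Cre (~0.5 moi) was added to cells just after compound, with cells seeded 4 h earlier at 1,000 per well. Luciferase activity after 44 h culture reported infection; substrate was incubated 15 min at room temperature before reading.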
Pf growth 48h: inhibits P. falciparum growth in the first generation, 48 h. P. falciparum luciferase growth in erythrocytes, 48 h. Potency, µM (top dose mostly 28.7 µM), for the others: top-dose activity change, negative = inhibition, hits mostly inhibitors. 5.9% of 310,000 active. AID 504832; note: potency is the fitted concentration of half-maximal effect
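Parasite viability was followed by luminescence of a genomically integrated firefly luciferase. Cultures held 0.1% parasitemia at 2% hematocrit (final), incubated under 5% CO2 at 37 C.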
* hit, by the source's call; i = inactive; ? = inconclusive; · = not tested or not shown; [ ] = another dose, or the depositor's remark. Unless noted, calls come from the whole dose curve; as a rule, active = well fitted inhibition curve with a large enough effect; inconclusive = small, poorly fitted or top-dose-only effect, or another doubt; inactive = no such curve, though single readings can be large or run the other way. % is set by controls: 0 for no effect and ±100 for the full control effect.

SMILES	HCMV antiviral	LASV entry inh	Pf growth 96h	MARV entry inh	HCV inhibitor	Pf growth 48h
CCOC(=O)C1=C(COC(=O)c2ncc(Cl)c(Cl)c2Cl)NC(=O)NC1C (centres undefined)	-13.3	-6.1%	1.1%	25.8%	16.1%	1.7%
O=C(CCCN1C(=O)/C(=C/c2cccc(Br)c2)SC1=S)Nc1cccnc1	-99.4*	?	?	?	?	-28.2%
CC(=O)C1C(=O)C=C(c2cccs2)CC1c1ccccc1 (centres undefined)	-36.4	-10.1%	?	-0.6%[46.1 µM]	-3.6%	-7.1%
Cc1c(Cl)cccc1NC(=O)CSc1nc(=O)n(Cc2cccnc2)c2c1CCC2	16.0	0.0%[46.1 µM]	·	·	·	·
C[C@H]1CN(C(=O)OC(C)(C)C)CCN1c1ccc(N2CC[C@@H](O)C2)c(C#N)c1	33.7	·	·	·	·	·
COc1ccc(N(C)C(=O)c2nc(-c3cccc(F)c3)n3c2CCCCC3)c(OC)c1	-29.6	-3.0%[46.1 µM]	·	·	·	·
COc1c(O)ccc(C2NC(=O)NC(C)=C2C(=O)Nc2ccccc2C)c1[N+](=O)[O-] (centres undefined)	-63.1*	3.7%	?	-14.2%[46.1 µM]	6.9%	17.1%
COc1ccc2c(CC(=O)Nc3ccccc3OC)coc2c1	10.8	10.8%	69.5%	6.2%	-5.4%	17.6%
COc1ccc(S(=O)(=O)Nc2cc3c(C(C)=O)c(C)oc3c3ccccc23)cc1	-76.0*	?	?	?	17.8µM*	·
O=C(NC1CCN(Cc2ccc(Cl)c(Cl)c2)CC1)c1ccccc1	?	10.6%[46.1 µM]	?	?	?	-3.6%[0.00184 µM]
N[C@@H]1CCc2cc(O)c(O)cc2C1	·	·	·	4.8%	·	·
CNS(=O)(=O)c1cc(-c2nn3c(C)nnc3c3ccccc23)ccc1C	-61.9*	-15.7%[46.1 µM]	·	·	·	·
CCOc1ccc(CCNC(=O)COC(=O)CNS(=O)(=O)c2ccc(NC(C)=O)cc2)cc1OCC	-15.2	12.5%	8.28µM*	-35.6%	-16.2%	?
CC(C)c1ccc(/C=N/NC(=O)c2nnn(-c3nonc3N)c2CSC2=NCCS2)cc1	-20.9	?	?	-44.7%	11.2µM*	?
CN(c1ccc(Cl)cc1)c1cc(=O)n(C)c2ccccc12	80.7	?	-10.6%	-15.3%	10µM*	5.86µM*
Cc1cc2oc(=O)cc(C)c2cc1NC(=O)CCl	-100.4*	?	4.65µM*	?	?	?
COc1cccc(-c2csc(N3CCN(C(=O)NC45CC6CC(CC(C6)C4)C5)CC3)n2)c1	49.4	?	-24.5%	?	?	11.7µM*
COc1ccc(CN2C(=O)C(C)Nc3ncnc(N4CCN(c5ccccn5)CC4)c32)cc1 (centres undefined)	19.1	·	·	·	?	·
Cc1[nH]c(C)c2c(=O)n(Cc3ccc(Cl)cc3)ncc12	?	·	?	·	9.6%	11.7µM*
Oc1ccc2c(c1)[C@H]1CCC[C@]1(N1CCOCC1)O2	·	·	·	22.1%	·	·
CCOCC(=O)Nc1nc2ccc(C)cc2s1	67.0	11.2µM*	5.3%	-18.3%	-13.5%	i
O=[N+]([O-])c1cc(F)c(N2CCCCC2)cc1N1CCOCC1	-28.8	-26.0%[14.3 µM]	0.0%	-9.0%	·	22.2%
O=C(CCCN1C(=O)C2CC=CCC2C1=O)Nc1ccccc1Cl (centres undefined)	6.2	·	2.6%	·	8.8%	-2.3%
CCC(C(=O)NC1CCCC1)N(C(=O)Cn1nnc(-c2ccc(C)o2)n1)c1ccccc1OC (centres undefined)	-19.2	0.9%	13.1%	?	11.6%	?
Nc1ncc(P(=S)(N2CCOCC2)N2CCOCC2)s1	5.0	10.0%	-4.8%	3.6%[46.1 µM]	31.8%	2.1%
SMILES	HCMV antiviral	LASV entry inh	Pf growth 96h	MARV entry inh	HCV inhibitor	Pf growth 48h
CCOc1ccc(NC(=NCc2ccc3c(c2)OCO3)SC2CC(=O)N(c3ccc(C(=O)O)cc3)C2=O)cc1 (centres undefined)	?	?	9.28µM*	-12.2%	13.1%	?
CC1=NN(/C(=N\c2nnc(C)s2)Nc2ccccc2)[C@H](c2cccc3ccccc23)S1	-18.1	?	9.28µM*	?	?	6.57µM*
CN(C)S(=O)(=O)c1ccc(C(=O)Nc2nc(-c3cc4ccccc4o3)cs2)cc1	-69.2*	?	?	?	?	-15.9%
O=C(O)c1ccc(N2N=C(c3ccccc3)CC2c2ccccc2)cc1 (centres undefined)	-22.2	·	6.0%	·	6.3%	214.1%
CCOc1ccc(CCNC(=O)c2ccc(OCc3c(C)noc3C)cc2)cc1OCC	-97.0*	?	7.38µM*	?	?	?
CCCOc1ccc(C2NC(=S)NC(c3ccccc3)=C2C(=O)Nc2ccc(C)cc2)cc1OC (centres undefined)	-18.8	-12.7%	-21.1%	?	?	2.62µM*
CC1=NN(C(N)=S)C(=O)C1N=Nc1cccc(C)c1 (centres undefined)	3.8	·	?	·	-28.1%	11.7µM*
CCCCOc1cc(NCc2ccccc2)c2ncn(C(C)C)c2c1	?	·	·	·	11.2µM*	·
CCOC(=O)c1ccccc1NC1(c2ccc(OC)cc2)C(=O)c2ccccc2C1=O	6.1	14.5%[46.1 µM]	·	·	·	·
Cc1cc(C)nc(Nc2cccc(Cl)c2)n1	-16.5	·	14.9%	·	1.1%	33.2%
Cc1ccc(S(=O)(=O)c2nc(S(C)(=O)=O)sc2N2CCCC2)cc1	-24.4	·	?	·	3.6%	1.0%
O=c1[nH]c(=O)n(Cc2ccccc2)c(O)c1/C=C1\C=Nc2ccccc21	23.2	?	-52.1%[5.75 µM]	-25.8%	-4.9%	-7.0%
CC(=O)Oc1cc2c3c(c1)/C(=C1/SC(=S)NC1=O)C(=O)N3C(C)(C)C=C2C	-65.8*	·	0.9%	·	12.9%	5.2%
CN1C2CC(OC(=O)[C@H](CO)c3ccccc3)CC1C1OC12 (some centres undefined)	·	15.0%	·	11.2%	·	·
COc1ccccc1-c1nnc(SCC(=O)c2ccc(F)cc2)n1-c1ccccc1	-9.1	?	·	-6.5%[46.1 µM]	·	·
COc1ccc(/C=C/C(=O)c2cc(Br)ccc2O)cc1OC	-26.4	·	?	·	?	-24.4%
Cc1ccccc1NC(=O)c1c2c(nc3ccccc13)CCC2	-70.9*	15.0%	-20.7%	10.4%[46.1 µM]	-15.4%	15.4%
CCNC(=O)C1(C)CCCN(C(=O)c2ccnc(Cl)c2)C1 (centres undefined)	-7.9	·	·	·	·	·
CC(=O)c1ccc(NC(=O)Cn2c(-n3nc(C)cc3C)nc(C)cc2=O)cc1	0.0	-11.6%[46.1 µM]	·	·	·	·
NC(=O)c1ccccc1N/C=C/C(=O)c1ccc(Cl)cc1Cl	43.4	?	201.1%	5.62µM*	-2.7%	i
